Reference: the supplement of paper PMC10681739

Biological target: T1, ETS1 (UniProt P14921)
T1 sequence: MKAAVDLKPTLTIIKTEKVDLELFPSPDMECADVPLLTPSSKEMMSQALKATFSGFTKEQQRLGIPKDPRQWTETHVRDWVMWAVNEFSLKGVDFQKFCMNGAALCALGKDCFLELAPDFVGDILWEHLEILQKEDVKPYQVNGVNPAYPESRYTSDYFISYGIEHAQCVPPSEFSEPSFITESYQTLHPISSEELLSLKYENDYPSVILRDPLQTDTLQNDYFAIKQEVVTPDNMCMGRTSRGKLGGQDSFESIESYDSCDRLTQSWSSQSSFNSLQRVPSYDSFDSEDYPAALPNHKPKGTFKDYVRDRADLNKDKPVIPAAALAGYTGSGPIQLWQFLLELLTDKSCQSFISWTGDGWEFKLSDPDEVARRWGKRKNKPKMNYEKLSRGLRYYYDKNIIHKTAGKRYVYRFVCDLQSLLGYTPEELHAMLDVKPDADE
Assay: ETS1 binding intensity (PBM fluorescence) in presence of RUNX1, normalised to ETS1-only experiment (arbitrary fluorescence units); higher = stronger binding
Conditions: ETS1 concentration 1 nM; RUNX1 concentration 25 nM

Sequence | ETS1 binding intensity
GGGAGGAAGTGTGAAGGGACTTTTGTGGTGAGTGAT | 910
TGTGCTTTGTAGTGAGGATGTGGGTGCCTGCCTCAC | 1010
CCGCCCTCCACCGAGTTCCGGCCACAGAGCGGGCCC | 547
TCCAGGATGTGCTGAACCTCCAGAAACCACCGGCTT | 684
GACCTGACAACATCCTGGCGCAGTGGGTTGGCCCTG | 420
GGTTGTGGAGTAGGATGTGGTGTCTAGCTTTCAGCA | 568
CTCTGAAGGAAGTGATGTTAGACGGCTGTGGGTGGT | 785
TGGGAAGGGTGAGGAGGAAGCGGTGGCCTTGCTCTG | 604
ATGACTCATTTCCTCACTCTCTACTCCCACAGAACC | 464
CAGCCAGCCAGGAAGCAGGGGCTGCGGGGCTGACAG | 524
TTCATCTACTTCCCGCCACACCCACAGAGAAGCCCA | 377
GAGGAAAAAGGAAACAGAAACTCCGCAACTTGCGCC | 411
AGCGGTGTTTCAGGATGTGAGGGCCCGCAGGAGCCG | 837
AGGAGAGGATGTTGCTTGAAGGTGTGGTCTCCTCCA | 462
ATACATACAGGATGACATTTGTCCTGTGGGCACCAG | 515
GCTGTAGGAAATGTTATTCGCCGCGGTCAGGACAGG | 710
TGGAATTGAAAGGAAGCTGGCGCCACCGCAGAGGAC | 2830
GAGGTTGGGAAGTTCTTCCTTTGGTCTGACCACAGT | 596
GTCTTCACATGTAGGGGAAGTGGGTTAGCGTAGGAG | 1260
CCAAAAAGGAAGGAAACCAGAAAGCCACAGAATGGT | 1200

Sequence | ETS1 binding intensity
CCCCTTCATCCGCCTCTCTCTCACCGCGCCGCTCCC | 330
GGCGCCTCTTTCCGCCCCCGCCCACAATCGAGCGCA | 399
ACAGATGGTCCGGAACTTCAGAAAACCACTCATTGT | 592
GCGATACGAGACTTCCTGCGGGCTCGTGACATCAGC | 650
GGTCCAGGAAGACGTCAAGGGCTTGGTTTTGTAAAC | 448
AGCACCCCACATCCTGCACCCCACAACCCAGATCCC | 546
GAGCAGCGGGAGGAAGCTGCGGCGCGCAGAGCAGAG | 486
GGCAGGAGCTTCCGGCTCAGCCCTGCGGCCTGTGCC | 768
CCGCCCACTTCCGTGTGGCCGCCGATTGGTTTTGCC | 516
TAAACGTCAGCTTCCTTTGTGGCTTACCCTCCCGCC | 582
GCTTAGGCTCTTTCCTGTGTGGTGAGCACTAACCTC | 324
AATGGCGGGAAGTAAGAGGAATGTGGGCCTGACTGC | 386
ATCAAAGAACGGATATTGCTGTGACACCGCGGGGAC | 1560
GCAGGAAATGACGTCAGACCTCACTGCGGGTCTGAG | 1010
GCGCCATTTCCGCTGCGCAAGGCACCACAGGCCCTG | 943
TGAAGGAGCGGAAGGGTTGCTTGCAGACCGCACGGT | 1360
CTTGCTCCCCACTTCCTACCACATTCAATGCCCGGA | 558
TTCTTAGCAGAGGAAGCTGTTTGCGGGGAAAAAGGG | 2200
CCCTCTGAGACAGGATTTGCTTCCCACACAAGGCTA | 629
TGAATATTCTTCCGCACGTACCCACATGGCTCACTT | 337
